Among the data in PubChem BioAssay (EPA / NIEHS) are outcome and AC50 values, retold here.

Calls of active or inactive are those of the source. The calls were made as follows: active = hit-call score of the fitted dose curve at least 0.9, where 1 is the maximum; inactive = score below 0.9.

The experiment is described as follows: ATG_AP_2_CIS: Attagene CIS-FACTORIAL HepG2 Assay for human Activator Protein 2 (AP-2) (AID 2282932). The settings on record: HepG2 AP-2 cis-reporter, Attagene transcription factor profiling; actives raise or lower the signal. The method, then: ATG_CIS is a cell-based, multiplexed-readout assay that uses HepG2, a human liver cell line, with measurements taken at 24 hours after chemical dosing in a 24-well plate.ATG_AP_2_CIS is one of 52 assay component(s) measured or calculated from the ATG_CIS assay. It is designed to make measurements of mRNA induction, a form of inducible reporter, as detected with fluorescence intensity signals by Reverse transcription polymerase chain reaction (RT-PCR) and Capillary electrophoresis technology.Data from the assay component ATG_AP_2_CIS was analyzed into 1 assay endpoint. This assay endpoint, ATG_AP_2_CIS, was analyzed with bidirectional fitting relative to DMSO as the negative control and baseline of activity. Using a type of inducible reporter, measures of mRNA for gain or loss-of-signal activity can be used to understand the reporter gene at the transcription factor-level as they relate to the gene TFAP2A and TFAP2B and TFAP2D. Furthermore, this assay endpoint can be referred to as a primary readout, because this assay has produced multiple assay endpoints where this one serves a reporter gene function. To generalize the intended target to other relatable targets, this assay endpoint is annotated to the dna binding intended target family, where the subfamily is basic helix-turn-helix leucine zipper.
Human liver HepG2 cells are transiently transfected with multiple reporter transcription units (MRTUs) in 6-well plates using FuGene 6 reagent (Roche; 3 ml FuGene/1 mg DNA). The MRTU constructs are regulated by a cis-regulating element (promoter). […] A major difference between the CIS and TRANS system is that in CIS activities of endogenous TFs are measured, whereas the TRANS assay evaluates changes in activities of exogenous, chimeric NR-Gal4 proteins. […] At the end of 24 hour incubation, total RNA was isolated using TriZol reagent (Invitrogen). The isolated RNA is then reverse-transcribed using oligo(dT) primer and Mo-MLV reverse transcriptase (Invitrogen) with DNAse I (Ambion) treatment for 30 min. The one-tenth of the produced cDNA was amplified by PCR using Taq DNA polymerase (Invitrogen) and two reporter sequence-specific primers. The PCR products were fluorescently labeled by primer extension with 6-arboxyfluorescein (6-FAM) 5'-labeled reporter sequence-specific primer (2 min at 95 C, 20 s at 68 C and 10 min at 72 C) and these products were digested with 5U of HpaI (New England Biolabs) for 2h at 37 C. The fragments were purified using Qiaquick PCR columns (Qiagen), analyzed on an ABI 3130xL genetic analyzer (Applied Biosystems) with peak positions identified by using a set of X-rhodamine (ROX)-labeled MapMarker1000 molecular weight standards (BioVentures). The raw capillary electrophoresis data was processed using Attagraph software (Attagene).
As to `CCCCCCCCCCN`, the result was inactive.
Still for that read-out and setting: next, `NCCCCCCN`: “inactive”; `CCCc1ccccc1O`: “inactive”; `OCc1cccnc1`: “inactive”.
Take `CCCCCC=CCC(=O)OC`: the compound was called inactive.
Same read-out and setting: in the case of `O=C=NC1CCC(CC2CCC(N=C=O)CC2)CC1` (stereo not given) it was “inactive”.
Still for that read-out and setting: in the case of `CCCCCCCCCCCCSC` it was “inactive”.
`S=C(S)NCCNC(=S)S`: the call was inactive.
Same read-out and setting: next, `O=C(O)c1snc(Cl)c1Cl`: “inactive”.
For `CCCC(=O)OCCC(C)CCC=C(C)C` (stereo not given), the call was inactive.
Take `NC(N)=NC(=O)c1nc(Cl)c(N)nc1N`: the result was inactive.
The same measure, in the same setting: in the case of `Nc1cc(Cl)c(O)c(Cl)c1` it was “inactive”.
The same measure, in the same setting: next, `CCOC(=S)SSC(=S)OCC`: “inactive”.
For `O=[N+]([O-])c1ccc(C=Cc2ccc([N+](=O)[O-])cc2S(=O)(=O)O)c(S(=O)(=O)O)c1`, the compound was classed as inactive.
In general, AC50 refers to the concentration giving half of the maximal activity seen. Turning to `C=CC(C)(O)CCC=C(C)CCC=C(C)C` (stereo not given), the AC50 is 161 µM (active).
Take `COCCCOc1ccnc(CS(=O)c2nc3ccccc3[nH]2)c1C` (stereo not given): the call was inactive.
`OC1OC[C@@H](O)[C@H](O)[C@H]1O` (stereo not given in full): the compound was called inactive.
Still for that read-out and setting: next, `CC(C)(C)C(=O)c1ccccc1`: “inactive”.
Same read-out and setting: in the case of `CCCCCNCCCCC` it was “inactive”; in that of `FC1(F)C(F)(F)C(F)(F)C2(F)C(F)(C1(F)F)C(F)(F)C(F)(F)C1(F)C(F)(F)C(F)(F)C(F)(F)C(F)(F)C12F` (stereo not given), “inactive”.
Take `Clc1sc(Cl)c(Cl)c1Cl`: the compound was classed as inactive.
Same read-out and setting: in the case of `CC(=O)Nc1ccc(CC(=O)O)cc1` it was “inactive”; in that of `Cc1ccc(C=O)s1`, “inactive”; in that of `N#Cc1ccccc1`, “inactive”.
On to `c1ccc2sc(SN(C3CCCCC3)C3CCCCC3)nc2c1`, for which the compound was classed as inactive.
Same read-out and setting: next, `CC(C)=CCCC(C)=CCCC(C)=CCO`: “inactive”; `CN(C)C(=N)N=C(N)N`: “inactive”; `CC(C)Oc1ccccc1O`: “inactive”.
Same read-out and setting: next, `CCCCN`: “inactive”.
For `C=CC[N+](C)(C)CC=C`, the result was inactive.
With `Cc1ccc(S)cc1`, the compound was called inactive.
On the same count and under the same terms, in the case of `O=P(c1ccccc1)(c1ccccc1)c1ccccc1` it was “inactive”; in that of `Nc1ccc(F)c([N+](=O)[O-])c1`, “inactive”.
With `N#Cc1nc(Cl)c(Cl)c(Cl)c1Cl`, the AC50 is 4.74 µM (active).
`O=C(O)CCSCCC(=O)O`: the compound was classed as inactive.
The same measure, in the same setting: in the case of `Cc1ccc(O)c(C(C)(C)C)c1` it was “inactive”.
Same read-out and setting: next, `O=[N+]([O-])c1cc(C(F)(F)F)ccc1Cl`: “inactive”.
In the case of `COc1c(Cl)c(Cl)c(Cl)c(Cl)c1Cl`, the compound was classed as inactive.
Same read-out and setting: in the case of `O=C(O)COCCN1CCN(C(c2ccccc2)c2ccc(Cl)cc2)CC1` (stereo not given) it was “inactive”; in that of `O=[N+]([O-])c1ccc(Nc2ccc(Nc3ccccc3)c(S(=O)(=O)O)c2)c([N+](=O)[O-])c1`, “inactive”.
